Screening results: PubChem BioAssay, several laboratories
A selection: hits, their analogues and other compounds. The true share with any hit is near 4.7%.
eIF4H inh = inhibitors of RNA binding by human eIF4H; Q15056; eIF4H fluorescence polarization binding assay; inhibition, % at 35 µM; 290,000 compounds, 0.94% hits; AID 2012;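 note: calls also rest on retests at 20 µM and on dose response follow-up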
PABP polyA inh = blocks human PABP binding to poly(A) RNA; P11940; fluorescence polarization; inhibition, % at 35 µM; 290,000 compounds, 1% hits; AID 2014;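 note: calls also rest on retests at 20 µM and on dose response follow-up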
Efflux pump mplx = blocks antifungal efflux pumps in multiplex yeast assay; 330,000 compounds, 0.44% hits; inhibition, % at 10 µM; S. cerevisiae Candida pump triplex, Nile Red efflux;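 active = plate passing quality check with inhibition over a set limit, or well fluorescence over plate mean plus 4 SD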;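 note: Nile Red retained in pooled yeast measured as flow cytometry median fluorescence; higher means more Nile Red kept so more efflux inhibition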
ALR inh = blocks human ALR sulfhydryl oxidase activity; P55789; purified ALR, DTT oxidation, H2O2 HRP-luminol luminescence; inhibition, % (concentration not given with the values); 290,000 compounds, 3.8% hits; AID 485317;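 active = mean replicate inhibition above about 79%, with every replicate also reaching it, limit read from the data; inconclusive = only one of the two criteria met; inactive = mean below limit and not every replicate reaching it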
Target sequence (P55789 whole entry, looked up): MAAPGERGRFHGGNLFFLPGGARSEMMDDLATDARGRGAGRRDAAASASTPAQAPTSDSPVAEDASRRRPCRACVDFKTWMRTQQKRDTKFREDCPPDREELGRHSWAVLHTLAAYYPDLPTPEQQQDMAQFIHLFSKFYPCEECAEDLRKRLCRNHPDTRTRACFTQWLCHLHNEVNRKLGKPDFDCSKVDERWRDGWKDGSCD
MLLE-PAM2 inh = inhibitors of microRNA-mediated deadenylation, human PABP1 MLLE binding | inhibition, % at 20 µM | 360,000 compounds, 0.36% hits | P11940 | AID 588489 | GST-MLLE / FITC-PAM2 fluorescence polarization; in the data active = inhibition above about 35%, passing the limit was not always enough
SUMO HTRF inh = inhibitors of human SUMOylation (UBC9) | P63279 | HTRF SUMOylation assay, SAE1/SAE2 + UBC9, in vitro | inhibition, % at 35 µM | 290,000 compounds, 0.36% hits; in the data active = inhibition above about 50%, passing the limit was not always enough; inconclusive = no clear call, values can overlap the other calls
Target sequence (P63279 whole entry, looked up): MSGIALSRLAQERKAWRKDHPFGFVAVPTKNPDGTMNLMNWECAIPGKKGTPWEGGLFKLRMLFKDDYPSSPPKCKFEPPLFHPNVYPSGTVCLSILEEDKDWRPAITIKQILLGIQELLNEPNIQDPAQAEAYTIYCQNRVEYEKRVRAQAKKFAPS
Numbers stand for hits; ! = not confirmed by another sample. Unless noted, the rule behind the calls is not given here.

Results for C=C(C)C1CC=C(C)/C(=N/NC(=O)C2CC2c2ccccc2)C1 (configuration not stated) ?
eIF4H inh: inactive; PABP polyA inh: inactive; Efflux pump mplx: inactive; ALR inh: inactive; MLLE-PAM2 inh: inactive; SUMO HTRF inh: inactive

How did Fc1ccc(-c2ccnc3nc(-n4cccc4)nn23)cc1 do in these assays?
eIF4H inh: inactive; PABP polyA inh: inactive; Efflux pump mplx: inactive; ALR inh: inactive; MLLE-PAM2 inh: inactive; SUMO HTRF inh: inactive

How did COc1ccc(Cl)cc1NC(=O)C/C(C)=N/NC(=O)c1ccccc1Cl do in these assays?
eIF4H inh: inactive; PABP polyA inh: inactive; Efflux pump mplx: inactive; ALR inh: inactive; MLLE-PAM2 inh: inactive; SUMO HTRF inh: inactive

Results for N#Cc1ccc(-c2nc3ccc(Br)cn3c2Cc2ccccc2)cc1 ?
MLLE-PAM2 inh: inactive

What do the screens show for `O=C(COc1ccccc1)N1CCN=C1SCc1ccc(F)cc1`?
eIF4H inh: inactive; PABP polyA inh: inactive; Efflux pump mplx: inactive; ALR inh: 98.0; MLLE-PAM2 inh: inactive; SUMO HTRF inh: inactive

How did CCN1CCN(C(=O)c2ccc3c(Cl)c4c(nc3c2)CCCC4)CC1 do in these assays?
eIF4H inh: inactive; PABP polyA inh: inactive; Efflux pump mplx: inactive; ALR inh: 98; MLLE-PAM2 inh: inactive; SUMO HTRF inh: inactive

How did Cc1cc(-c2nnc(SCC(=O)Nc3nc(-c4ccccc4)cs3)o2)no1 do in these assays?
eIF4H inh: inactive; PABP polyA inh: inactive; Efflux pump mplx: inactive; ALR inh: 99; MLLE-PAM2 inh: inactive; SUMO HTRF inh: inactive

How did Cc1cc(-n2ccnc2)n2c(nc3ccccc32)c1C#N do in these assays?
eIF4H inh: inactive; PABP polyA inh: inactive; Efflux pump mplx: inactive; MLLE-PAM2 inh: inactive; SUMO HTRF inh: inactive

How did Cc1ccc(C(=O)NCCSCc2ccc(Cl)cc2Cl)cc1[N+](=O)[O-] do in these assays?
eIF4H inh: inactive; PABP polyA inh: inactive; Efflux pump mplx: inactive; ALR inh: 89; MLLE-PAM2 inh: inactive; SUMO HTRF inh: inactive

Results for CCN1C(=O)[C@H]2[C@@H](c3ccc(-c4cccc(Cl)c4)c(OC)c3)N3CCCC[C@@]3(C(=O)OC)[C@H]2C1=O ?
Efflux pump mplx: inactive; ALR inh: inactive; MLLE-PAM2 inh: inactive

What do the screens show for `COc1ccccc1C(=O)NC(CCSC)C(=O)OCC(=O)c1ccc[nH]1` (configuration not stated)?
eIF4H inh: 60; PABP polyA inh: 0.4; Efflux pump mplx: inactive; MLLE-PAM2 inh: inactive; SUMO HTRF inh: inactive

How did COc1ccc(-c2[nH]c(-c3ccc(Cl)cc3)nc2SCC(=O)Nc2nccs2)cc1 do in these assays?
eIF4H inh: inactive; PABP polyA inh: inactive; Efflux pump mplx: inactive; ALR inh: 93.6; MLLE-PAM2 inh: inactive; SUMO HTRF inh: inactive

How did O=c1[nH]c2cc3c(cc2cc1CN(Cc1cccnc1)Cc1nnnn1Cc1ccco1)OCCO3 do in these assays?
eIF4H inh: 71; PABP polyA inh: 89; Efflux pump mplx: inactive; ALR inh: inactive; MLLE-PAM2 inh: inactive; SUMO HTRF inh: inactive

What do the screens show for `S=c1nc(-c2ccccc2Br)[nH][nH]1`?
eIF4H inh: inactive; PABP polyA inh: inactive; Efflux pump mplx: inactive; ALR inh: 98.5; MLLE-PAM2 inh: inactive; SUMO HTRF inh: inactive

What do the screens show for `CC1=Nc2ccccc2/C1=C/c1c(N)n2c(S(=O)(=O)C(C)C)nsc2nc1=O`?
eIF4H inh: inactive; PABP polyA inh: inactive; Efflux pump mplx: inactive; ALR inh: 97; MLLE-PAM2 inh: inactive; SUMO HTRF inh: inactive

How did CCN(CC)CCOC(=O)c1ccc(N/C=C(/C#N)c2nc(-c3cc4ccccc4oc3=O)cs2)cc1 do in these assays?
eIF4H inh: inactive; PABP polyA inh: inactive; Efflux pump mplx: inactive; ALR inh: inactive; MLLE-PAM2 inh: inactive; SUMO HTRF inh: 55.2

Results for O=C(NC1CC1)C1CCN(C2CCN(C(=O)/C=C/c3ccc(F)cc3)CC2)CC1 ?
eIF4H inh: inactive; PABP polyA inh: inactive; Efflux pump mplx: inactive; ALR inh: inactive; MLLE-PAM2 inh: inactive; SUMO HTRF inh: inactive

How did Cc1ccc(NC(=O)CSC2=C(C#N)C(c3ccco3)C3=C(CC(C)(C)CC3=O)N2)cc1 (configuration not stated) do in these assays?
eIF4H inh: inactive; PABP polyA inh: inactive; Efflux pump mplx: inactive; ALR inh: 98; MLLE-PAM2 inh: inactive; SUMO HTRF inh: inactive

What do the screens show for `Cc1nc(C(=O)N2CCC(n3nccc3NC(=O)Nc3ccccc3Cl)CC2)cs1`?
eIF4H inh: inactive; PABP polyA inh: inactive; Efflux pump mplx: inactive; ALR inh: inactive; MLLE-PAM2 inh: inactive; SUMO HTRF inh: inactive

How did CCOC(=O)c1[nH]c2ccccc2c1NC(=S)Nc1cccc(C)c1C do in these assays?
eIF4H inh: inactive; PABP polyA inh: inactive; Efflux pump mplx: inactive; MLLE-PAM2 inh: 41; SUMO HTRF inh: inactive

How did COc1ccccc1NC(=O)c1cc2c(CO)cnc(C)c2oc1=Nc1ccc(OC)c(OC)c1 do in these assays?
eIF4H inh: inactive; PABP polyA inh: inactive; Efflux pump mplx: inactive; ALR inh: inactive; MLLE-PAM2 inh: inactive; SUMO HTRF inh: inactive

What do the screens show for `O=c1[nH]nc(Sc2ccccc2)c(=S)[nH]1`?
MLLE-PAM2 inh: 45

What do the screens show for `COCCCNc1nc2nonc2nc1N1CCN(Cc2cccc(C)c2)CC1`?
eIF4H inh: inconclusive; PABP polyA inh: inconclusive; Efflux pump mplx: inactive; MLLE-PAM2 inh: inactive; SUMO HTRF inh: inactive

What do the screens show for `O=C(/C=C/c1ccco1)Nc1ccc(-c2nc3ccccc3[nH]2)cc1`?
eIF4H inh: inactive; PABP polyA inh: inactive; Efflux pump mplx: inactive; ALR inh: inactive; MLLE-PAM2 inh: inactive; SUMO HTRF inh: inactive

Results for O=C(NCCN1CCOCC1)c1cc(-c2ccccc2)nc2ccccc12 ?
MLLE-PAM2 inh: inactive

Results for COc1cc(/C=N/NC(=O)c2nc(C)cc(C)n2)ccc1O ?
eIF4H inh: inactive; PABP polyA inh: inactive; Efflux pump mplx: inactive; ALR inh: 99.0; MLLE-PAM2 inh: inactive; SUMO HTRF inh: inactive

Results for CC(C)(C)NC(=O)C(c1ccc(-c2ccccc2)cc1)N(C[C@H]1CC[C@@H]([C@@H]2CC[C@H](CO)O2)O1)C(=O)c1ccc(C(C)(C)C)cc1 (some centres not stated) ?
Efflux pump mplx: inactive; MLLE-PAM2 inh: inactive

How did Cc1ccc(-c2cnc(SCC(=O)N3CCCc4ccccc43)n2C)cc1 do in these assays?
eIF4H inh: inactive; PABP polyA inh: inactive; Efflux pump mplx: inactive; ALR inh: inactive; MLLE-PAM2 inh: inactive; SUMO HTRF inh: inactive

What do the screens show for `CC(C)OC(=O)c1ccc(NC(=S)NC(=O)c2cncc(Br)c2)cc1`?
eIF4H inh: inactive; PABP polyA inh: inactive; Efflux pump mplx: inactive; ALR inh: inactive; MLLE-PAM2 inh: inactive; SUMO HTRF inh: inactive

What do the screens show for `C/C(=N\NC(=O)c1cccc(N/N=C(\C)c2ccccc2)c1)c1ccccc1`?
eIF4H inh: inactive; PABP polyA inh: inactive; Efflux pump mplx: inactive; ALR inh: 87; MLLE-PAM2 inh: inactive; SUMO HTRF inh: inactive

How did CC1CCC/C(=N/Nc2nc3ccccc3s2)C1 (configuration not stated) do in these assays?
eIF4H inh: inactive; PABP polyA inh: inactive; Efflux pump mplx: inactive; ALR inh: 97; MLLE-PAM2 inh: inactive; SUMO HTRF inh: inactive

Results for Cc1c(O)cc2c(c1O)C(=O)CC(c1ccc(O)cc1)O2 (configuration not stated) ?
eIF4H inh: 95.2; PABP polyA inh: 45.0; Efflux pump mplx: inactive; ALR inh: inactive; MLLE-PAM2 inh: inactive; SUMO HTRF inh: inactive
